{
  "source": "PubChem BioAssay AID2284385",
  "about": "(EPA ToxCast)",
  "target": "human Peroxisome proliferator-activated Receptor alpha (PPARa), PPARA (gene 5465) (UniProt Q07869)",
  "sequence (Q07869 whole entry, looked up)": "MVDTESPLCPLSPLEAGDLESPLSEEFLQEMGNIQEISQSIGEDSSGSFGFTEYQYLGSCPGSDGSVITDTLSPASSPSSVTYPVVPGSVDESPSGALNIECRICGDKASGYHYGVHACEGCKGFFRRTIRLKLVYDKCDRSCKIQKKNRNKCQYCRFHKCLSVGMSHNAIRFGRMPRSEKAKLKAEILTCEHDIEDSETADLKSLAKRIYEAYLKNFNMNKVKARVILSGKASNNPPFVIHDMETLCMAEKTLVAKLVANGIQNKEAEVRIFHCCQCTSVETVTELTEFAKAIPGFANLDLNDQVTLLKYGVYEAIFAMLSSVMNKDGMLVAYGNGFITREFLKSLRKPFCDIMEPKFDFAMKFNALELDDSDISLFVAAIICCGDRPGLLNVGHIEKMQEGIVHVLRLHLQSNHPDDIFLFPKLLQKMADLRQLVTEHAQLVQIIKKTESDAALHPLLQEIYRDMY",
  "assay": "ERF_TW_NR_COA_hPPARA: Eurofins (ERF) Nuclear Receptor (NR) Functional Coactivator Assay for human Peroxisome proliferator-activated Receptor alpha (PPARa) Agonism & Antagonism, conducted at Taiwan lab site",
  "description": "ERF_TW_NR_COA_hPPARA is a biochemical, single-readout assay that uses extracted gene-proteins in a cell-free assay. Measurements were taken 3 hours after chemical dosing in a 96-well plate. See PPARalpha Human NHR Functional Agonist Coactivator Assay, Panlabs.ERF_TW_NR_COA_hPPARA is an assay component calculated from the ERF_TW_NR_COA_hPPARA assay. It is designed to measure FRET using a type of binding reporter as detected by fluorescence intensity of GW7647 with fluorimetry technology.Data from the assay component ERF_TW_NR_COA_hPPARA was analyzed at the assay endpoint, ERF_TW_NR_COA_hPPARA, in the positive analysis fitting direction relative to DMSO as the negative control and baseline of activity. Using a type of binding reporter, gain-of-signal activity can be used to understand changes in binding as they relate to gene PPARA. To generalize the intended target to other relatable targets, this assay endpoint is annotated to the nuclear receptor intended target family, where the subfamily is non-steroidal.\nHuman recombinant peroxisome proliferators-activated receptor alpha (PPARA, PPARa, PPAR-alpha) hPPAR, NR1C1) receptors expressed in insect are used. Test compound and/or vehicle is incubated with the 2.5 nM receptors and binding buffer in modified kit buffer pH 7.4 for 3 hours at RT. Determination of the amount of complex formed is read microplate reader (excitation:337 nm, emission: 520/490 nm). Test compound-induced increase fluorescence by 50 percent or more (>/=50%) relative to the 1 uM GW7647 response indicates possible PPARa receptor agonist activity. Test compound-induced inhibition of 20 nM GW7647-induced fluorescence response by 50 percent or more (>/=50%) indicates receptor antagonist activity.",
  "note": "The source made the active and inactive calls. The calls were made as follows: active = hit-call score of the fitted dose curve at least 0.9, where 1 is the maximum; inactive = score below 0.9.",
  "data": [
    {"smiles": "O=C(O)CCC(F)(F)C(F)(F)C(F)(F)F", "values": [
      {"measurement": "outcome", "result": "inactive"}
    ]},
    {"smiles": "CN(CCOc1ccc(CC2SC(=O)NC2=O)cc1)c1ccccn1", "note": "(configuration not stated)", "values": [
      {"measurement": "outcome", "result": "inactive"}
    ]},
    {"smiles": "CC(C)(Oc1ccc(C(=O)c2ccc(Cl)cc2)cc1)C(=O)O", "values": [
      {"measurement": "AC50", "result": "15.7 µM (active)"}
    ]},
    {"smiles": "O=C(O)C(F)(F)C(F)(F)C(F)(F)C(F)(F)C(F)(F)C(F)(F)C(F)(F)C(F)(F)Cl", "values": [
      {"measurement": "outcome", "result": "inactive"}
    ]},
    {"smiles": "O=C(CC(=O)C(F)(F)C(F)(F)C(F)(F)F)c1cccs1", "values": [
      {"measurement": "outcome", "result": "inactive"}
    ]},
    {"smiles": "O=C(O)C(F)(F)C(F)(F)C(F)(F)C(F)(F)C(F)(F)C(F)(F)C(F)F", "values": [
      {"measurement": "AC50", "result": "31.1 µM (active)"}
    ]},
    {"smiles": "O=C(Cl)C(F)(F)C(F)(F)C(F)(F)C(F)(F)C(F)(F)C(F)(F)F", "values": [
      {"measurement": "AC50", "result": "31.6 µM (active)"}
    ]}
  ]
}
